An excerpt weighted towards active compounds, which were near 9.1% of everything screened.
M1 antagonist: antagonists of rat M1 muscarinic receptor. P08482. CHO-M1 cells, Fluo-4 calcium, ACh EC80 antagonist mode; hits give low values. B-score at 10 µM. 64,000 tested, 3.4% active. AID 628;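 active means calcium fluorescence response, raw or row-and-column corrected B-score, differing from the plate sample mean either way at a set confidence level, mostly lower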
Target sequence (P08482 whole entry, looked up): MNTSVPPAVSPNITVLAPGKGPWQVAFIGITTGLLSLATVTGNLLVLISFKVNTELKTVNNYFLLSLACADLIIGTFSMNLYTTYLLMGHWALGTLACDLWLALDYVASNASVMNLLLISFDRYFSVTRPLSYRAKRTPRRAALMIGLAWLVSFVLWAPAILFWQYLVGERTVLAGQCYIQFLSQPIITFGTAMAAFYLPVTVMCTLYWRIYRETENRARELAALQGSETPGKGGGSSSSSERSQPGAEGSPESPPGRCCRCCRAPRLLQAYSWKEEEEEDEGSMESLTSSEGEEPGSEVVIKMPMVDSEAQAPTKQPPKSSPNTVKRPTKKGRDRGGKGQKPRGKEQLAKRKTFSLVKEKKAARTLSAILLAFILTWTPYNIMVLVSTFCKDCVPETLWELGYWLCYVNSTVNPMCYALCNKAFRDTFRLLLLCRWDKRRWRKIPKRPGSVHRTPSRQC
mHtt clearance: compounds clearing mutant huntingtin protein | HeLa Exon1htt(103Q)mCFP, aggregate imaging; zero = plate's median compound well | inhibition, % at 1.5 µM | 47,000 tested, 0.42% active;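 active means inhibition of aggregate fluorescence above about 70%, also judged a hit by eye on the cell image, limit read from the data, passing the limit was not always enough; inconclusive means no rule stated for this call; inactive means not judged a hit on image review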;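 further: cells exposed to compound for three days before fixation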
M1 agonist: agonists of M1 muscarinic receptor; CHO-M1 cells, Fluo-4 calcium fluorescence, agonist mode; hits give high values; B-score at 10 µM; 64,000 tested, 3% active; AID 626;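 active means fluorescence rise, raw or as B-score row- and column-corrected plate score, outside the 99.7% band of its plate's samples, either direction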
D1 mod: allosterically modulates the human D1 dopamine receptor. AID 641. B-score at 10 µM. 58,000 tested, 5.9% active. P21728. HEK293 D1, CRE-luciferase, dopamine EC30 potentiation; actives deviate in either direction;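 active means luminescence count or its row- and column-corrected plate score outside the 99.7% band of the plate's sample wells, on either side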
M1 agonist conf: confirmation of rat M1 muscarinic receptor agonists | shares compounds with M1 agonist | AID 1488 | fluorescence change (max-min) at 10 µM | 1,700 tested, 19% active | CHO-M1 cells, Fluo-4 calcium fluorescence, agonist mode; actives lie on both sides;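 active means fluorescence change differs from the solvent-only DMSO control mean at a set confidence level in both duplicate runs; inconclusive means differs from solvent-only control mean in just one of two runs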;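 further: an EC20 dose of acetylcholine follows compound addition during the same imaging run; raw fluorescence intensity difference in instrument units with no normalization to controls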
M4 agonist ctr: rat M4 muscarinic agonism, M1 counter-screen | fluorescence change (max-min) at 10 µM | CHO M4/Gqi5 cells, Fluo-4 calcium fluorescence, agonist mode; actives lie on both sides | AID 1741 | 1,700 tested, 9% active | shares compounds with M1 agonist;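 active means fluorescence change differing from the plate's solvent-only control wells at 99.7% confidence in both duplicates, whether higher or lower; inconclusive means differs from solvent controls in only one of two duplicates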
The depositor's hits bear a star; ? = inconclusive; / = no result given.

SMILES | M1 antagonist | mHtt clearance | M1 agonist | D1 mod | M1 agonist conf | M4 agonist ctr
COc1ccc2nc(SCC(=O)N3CCN(c4ccccc4F)CC3)c(C#N)cc2c1 | / | -48 | / | / | / | /
C=CCOc1cccc(C2C(C(=O)c3ccc(C)o3)=C(O)C(=O)N2c2nccs2)c1 (configuration not stated) | 0.33 | 20 | 58* | -0.32 | 834* | 84*
CCn1c(=O)cc(OCC(=O)Nc2ccc(Cl)cn2)c2ccccc21 | -0.18 | / | -0.36 | -0.34 | / | /
CCOC(=O)C1CCCN(CC(O)COc2ccc(OC)cc2C(C)(C)C)C1 (configuration not stated) | -6.7* | / | 20* | -0.12 | 335* | -17
CCn1c(SCC(=O)c2cc(C)n(CC3CCCO3)c2C)nc2ccccc21 (configuration not stated) | 0.033 | / | 5.3* | -0.36 | ? | -44
O=C(CN1CCN(S(=O)(=O)c2cc(Cl)ccc2Cl)CC1)Nc1ccc2c(c1)OCCO2 | 0.58 | / | 4.1* | 2.5 | -31* | ?
CCOC(=O)C1CCCN(C/C(O)=C(\C#N)c2nc(-c3ccc(Cl)cc3)cs2)C1 (configuration not stated) | 0.14 | -26 | 21* | -0.082 | ? | -29
Cc1ccccc1Cn1ccc(NC(=O)c2cnn3c(C(F)(F)F)cc(-c4ccco4)nc23)n1 | -2.7* | / | 9.2* | -4.4* | ? | ?
COc1cccc2cc(-c3nnc(SCC(=O)Nc4nc(C)cs4)n3C)oc12 | 0.39 | 13 | 3.9* | -0.31 | ? | -60
CC(=O)Nn1cc2c(c1-c1ccccc1)c(=O)n(C)c(=O)n2C | -0.34 | 34 | -0.92 | 1.3 | / | /
CN1CCN(C(=O)c2cc3c(C(F)(F)F)nn(C)c3s2)CC1 | / | 12 | / | / | / | /
COc1ccc(-c2noc(CCC(=O)Nc3ccc4c(c3)OCCO4)n2)cc1 | -2* | / | 3.7* | -0.73 | 20 | -11
CC(C)CCn1c(CN2CCN(c3cccc(Cl)c3)CC2)nc2c1c(=O)n(C)c(=O)n2C | -0.28 | / | 0.17 | -0.071 | / | /
Cc1ccc(Cl)cc1N1CCN(C(=O)C2CCN(S(=O)(=O)c3c(C)nn(C)c3C)CC2)CC1 | -2.6* | / | 8* | -1.3 | ? | -59
COc1cc(C(=O)Nc2ccc3c(c2)OCCO3)ccc1OC(C)C | 0.73 | / | 3.7* | 0.11 | -25 | -40
CC(=O)NC(CCS(C)(=O)=O)C(=O)Nc1ccc(Cl)c(Cl)c1 (configuration not stated) | -1.6 | / | 2.9* | 0.1 | -8.3 | -47
CC(=O)N1CCc2cc(C(=O)CN3CCN(c4cccc(Cl)c4)CC3)ccc21 | -3* | -9 | 5.9* | -3.5* | 22 | 16
N=C1N(/N=C/c2ccccc2)C(=Nc2ccccc2)C(=S)N1c1ccccc1 | / | -21 | / | / | / | /
CS(=O)(=O)N(CC(=O)N1CCCCCC1)c1ccc2c(c1)OCCO2 | -0.14 | -11 | -2.1* | -0.43 | 22 | -25
COC(=O)CNC(=O)/C=C/c1ccc(OC)cc1 | / | 54 | / | / | / | /
CCN(CC)c1ccc(SS(=O)(=O)O)cc1 | / | -8 | / | / | / | /
Cc1oc2nc(SCCCC(=O)NCCCO)nc(N)c2c1C | 0.73 | / | 4.6* | 0.99 | ? | ?
c1cncc(Nc2nc(-c3cccnc3)cs2)c1 | -0.58 | / | 0.0068 | 1.7 | / | /
CCc1nc2oc3ccccc3c(=O)c2c(=O)n1CCOC | 0.49 | 9 | 1.6 | -0.2 | / | /
COc1cccc(OCCCN2CCCCC2)c1 | -0.52 | -21 | -0.53 | -0.75 | / | /
SMILES | M1 antagonist | mHtt clearance | M1 agonist | D1 mod | M1 agonist conf | M4 agonist ctr
O=C(NCC(=O)N(c1ccccc1)C(C(=O)NCC1CCCO1)c1ccccc1)c1ccco1 (configuration not stated) | -0.32 | 37 | 8.3* | -0.81 | ? | -54
Cc1ccccc1-n1c(Cn2c(=O)sc3ccccc32)nnc1SCC(=O)NCC1CCCO1 (configuration not stated) | -0.9 | -160 | -0.17 | 0.019 | / | /
CC(=O)Nc1c(C(=O)N2CCCCCC2)cnn1-c1ccccc1Cl | / | -40 | / | / | / | /
CCCN1C2CCCC1CC(NC(=O)c1ccccc1)C2 (configuration not stated) | -2.5 | -6 | -0.094 | / | / | /
O=C1CN(C(=O)COC(=O)c2ccccc2NC(=O)c2ccco2)c2ccccc2N1 | -0.73 | 0 | 3.6* | 0.0013 | ? | ?
CCOC(=O)C1CCN(C(=O)c2cc(S(=O)(=O)N3CCOCC3)c(Cl)cc2Cl)CC1 | -1.4 | 54 | -0.0086 | 0.14 | / | /
Cc1cccc(N2C(=O)CC(Sc3nnc(C)s3)C2=O)c1 (configuration not stated) | / | -67 | / | / | / | /
Cc1ccc(OCC(=O)Nc2ccc(N(C)C)cc2)cc1 | -0.35 | 15 | -1.6 | -0.94 | / | /
Cc1cccc(-n2c(N)cc(=O)nc2SCC(=O)Nc2ccccc2)c1 | 0.17 | / | 2.8* | 0.084 | -24* | -50
COc1ccccc1N(C)S(=O)(=O)c1ccc(C(=O)OCC(=O)NCc2ccco2)cc1 | -0.65 | 30 | 6.9* | / | -19 | -38
Nc1ccnc(C(F)(F)F)c1C(=O)c1ccccc1 | -0.051 | / | -1.2 | -0.054 | / | /
CCc1nc(C)cn1S(=O)(=O)c1cc(C)c(OC)cc1C | 0.013 | / | -3.7* | -1.5 | ? | ?
Cc1ccc(NC(=O)CS(=O)CC(=O)Nc2ccc3c(c2)OCO3)cc1Cl (configuration not stated) | 0.88 | -12 | -0.0034 | / | / | /
COc1ccc(-c2noc(N3CCC(C(=O)N4CCN(c5ccccn5)CC4)CC3)n2)cc1 | -2.2 | 18 | 2.4* | -1.5 | 18 | -13
CC[C@@H](C)[C@H](NC(=O)C1CCN(C(=O)[C@@H](NS(=O)(=O)c2ccc(C)cc2)C(C)C)CC1)C(=O)O | -0.73 | 43 | -0.41 | 0.11 | / | /
CCOC(=O)C1=C(N)Oc2cc(C)n(CCc3ccc(OC)c(OC)c3)c(=O)c2C1c1cccnc1 (configuration not stated) | -0.65 | / | 8.5* | -0.073 | ? | -67
O=C(COC(=O)Cn1c(C(F)(F)F)nc2ccccc21)Nc1ccc2c(c1)OCCO2 | / | 21 | / | / | / | /
CCC1CCCCN1C(=O)CSc1nc(N)c(NC(=O)c2ccc(OC)c(OC)c2)c(=O)[nH]1 (configuration not stated) | -0.059 | -98 | 0.36 | -0.42 | / | /
CN(C)c1ccc(N=Cc2nc(-c3ccccc3)oc2O)cc1 | 0.074 | / | 21* | -0.062 | 147* | 61
COc1cc(NC(=O)c2ccccc2)c(OC)cc1NC(=O)CN1CCN(c2ccccn2)CC1 | -0.075 | 16 | 5.9* | 0.91 | -8.2 | -36
CC(=O)C1=C(c2ccccc2)NC(=O)NC1c1ccccc1OCC(=O)NCc1ccccc1 (configuration not stated) | / | 12 | / | / | / | /
N#CC(C(=O)NC1CCCCC1)c1nc2ccccc2nc1N1CCN(c2ccc(F)cc2)CC1 (configuration not stated) | -0.91 | / | 14* | -0.22 | 241* | ?
CCOC(=O)c1c(C)oc2c1c(C=NCC1CCCO1)c(O)c1ccccc12 (configuration not stated) | 0.3 | -2 | 2.9* | 0.12 | -16 | 6.4
Cc1ccc(CS(=O)(=O)CCC(=O)NCc2cccs2)cc1 | 0.56 | 23 | 4* | 0.34 | -21 | -39

High-throughput results deposited in PubChem BioAssay by several laboratories.
